# Source: PubChem BioAssay (NCATS)
# Several values for one entry are separate records, joined by “and”; a condition that tells them apart may be missing. Equal entries are not always repeated. Unmarked numbers belong to inactive results. Records with an inconclusive call do not appear. Activity calls are given as the source filed them. The call rests on the fitted dose curve; in most records, active means well fitted activation curve with a large enough effect; inconclusive means small, poorly fitted or top-dose-only effect; inactive means flat fitted curve, though single readings scatter.
# Assay: Cellular Toxicity (caspase-3) HepG2 (AID 654);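 further: cells exposed to compound for 16 hours before reading; 0% = DMSO alone and 100% = caspase signal from 100 µM tamoxifen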
# Settings: HepG2 caspase-3 activation, luminescence, 0% = DMSO only, 100% = tamoxifen; series mostly up to 92.2 µM
# Method in brief: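 qHTS, HepG2, 1500 cells/well, complete medium; cpd 16 h 37 °C; Caspase-Glo 3/7, 20 min RT; lum. Norm: DMSO vs 100 uM tamoxifen; AC50 Hill fit.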
row,SMILES,outcome
1,CCCN(CCC)C(=O)SCC,inactive
2,COc1ccc2nc(N)sc2c1,inactive
3,ClCCCl,inactive
4,CCC(O)OC(O)CC (stereo unspecified),inactive
5,C=Cc1ccccc1Cl,inactive
6,c1ccc2c(c1)c1cccc3ccc4cccc2c4c31,inactive
7,Cc1cccc([N+](=O)[O-])c1C,inactive
8,CCCCCCCCO,inactive
9,CC(C)=CCCC(C)CCO (stereo unspecified),inactive
10,O=[N+]([O-])c1cccc(Cl)c1Cl,inactive
11,CCO[Si](CCCN)(OCC)OCC,inactive
12,Clc1cc(Cl)c(Cl)cc1Cl,inactive
13,CCO,inactive
14,C=CC(=O)OCCOCCOCCOCCOC(=O)C=C,inactive
15,Clc1cc(Cl)c(Cl)c(Cl)c1Cl,inactive
16,CCCCC(CC)CN (stereo unspecified),inactive
17,O=NO,inactive
18,c1ccc2c(c1)[nH]c1ccccc12,inactive
19,OCCNCCO,inactive
20,Nc1ccc(Cl)cc1Cl,inactive
21,CCC(C)c1ccccc1O (stereo unspecified),inactive
22,CC1=CC(C)(C)Nc2ccccc21,inactive
23,CN(C)C=O,inactive
24,Cc1ccc(N)c([N+](=O)[O-])c1,inactive
25,CCCCOCCO,inactive
26,CC(=O)OC/C=C(\C)CCC=C(C)C,inactive

# Assay: Cellular Toxicity (caspase-3) Jurkat (AID 655);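 further: cells exposed to compound for 16 h at 37 °C before reading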
# Settings: Jurkat caspase-3 activation, luminescence, DMSO = 0%, tamoxifen = 100%; at 92.2 µM (top of the series)
# Method in brief: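 qHTS in human Jurkat T-cell leukemia line: 16 hr compound treatment at 37 °C, caspase-3/7 activity measured by Caspase-Glo luminescence. AC50 derived from Hill equation.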
row,SMILES,caspase-3 activation
1,CCCN(CCC)C(=O)SCC,2.52%
2,COc1ccc2nc(N)sc2c1,-5.35%
3,ClCCCl,2.03%
4,CCC(O)OC(O)CC (stereo unspecified),0.389% and 0.685%
5,C=Cc1ccccc1Cl,-1.24%
6,c1ccc2c(c1)c1cccc3ccc4cccc2c4c31,0.0871%
7,Cc1cccc([N+](=O)[O-])c1C,0.0783%
8,CCCCCCCCO,-0.397%
9,CC(C)=CCCC(C)CCO (stereo unspecified),2.37%
10,O=[N+]([O-])c1cccc(Cl)c1Cl,1.08%
11,CCO[Si](CCCN)(OCC)OCC,1.79%
12,Clc1cc(Cl)c(Cl)cc1Cl,2.8%
13,CCO,-0.073%
14,Clc1cc(Cl)c(Cl)c(Cl)c1Cl,1.31%
15,CCCCC(CC)CN (stereo unspecified),-1.36% and 1.48%
16,O=NO,-1.69% and 0.278%
17,c1ccc2c(c1)[nH]c1ccccc12,0.344%
18,OCCNCCO,2.36%
19,Nc1ccc(Cl)cc1Cl,0.852%
20,CCC(C)c1ccccc1O (stereo unspecified),0.687% and -0.479%
21,CC1=CC(C)(C)Nc2ccccc21,-0.184% and 0.591%
22,CN(C)C=O,2.75% and 2.81%
23,Cc1ccc(N)c([N+](=O)[O-])c1,-0.471%
24,CCCCOCCO,0.121% and 0.365%
25,CC(=O)OC/C=C(\C)CCC=C(C)C,1.05%
